These results are taken from ChEMBL document CHEMBL3988442, “University of Dundee, Small-Polar-MMV Screening Library” (2021).

The structures appear in SMILES notation. Among all 48,000 compounds or so, about 13,000 (27%) showed an effect of 50% or more. This is one part of the list.

The experiment deals with Wolbachia pipientis. In words: Anti-Wolbachia Cell-Based Screen. Particulars: 5 µM. The arrangement: scale not given: in the data most compounds retested in dose-response had high values. In kind it is functional.
As to `COc1ccc(C(=O)NS(=O)(=O)c2ccc(CNC(C)=O)s2)cc1`, the “Percent Effect” value is -0.9731%.
`CSc1ccc(C(CC(=O)O)NC(=O)c2cc(C)on2)cc1` (configuration not stated): the “Percent Effect” value was found to be 6.189%.
The figure for `CN(C)C(=O)N1CCCC2(CCN(Cc3ccc(Cl)c(F)c3)C2)C1` (configuration not stated) is 2.484%; for `CCN(Cc1ccc2c(c1)OCO2)Cc1nc2c(cnn2C)c(=O)[nH]1` it is 112.4%.
The figure for `CN(C)C(=O)CN1C[C@@H]2CC[C@H](C1)N(Cc1ccccc1C#N)C2` is -40.35%; for `O=C(NCC1CC1)C1CCC2(CCN(C(=O)c3ccncc3)CC2)O1.O=C(O)C(F)(F)F` (configuration not stated) it is 111.8%; for `COc1ccccc1OCc1nc(C(C)C)no1` it is -14.46%.
The figure for `Cn1cc(C(=O)NCC2CCN(C(=O)NCC(F)(F)F)CC2)cn1` is -3.622%; for `CCCC(=O)N1CCC(c2nc(O)c3c(n2)CCN(C2CCCC2)C3)C1` (configuration not stated) it is 91.38%.
As for `CCN(Cc1noc(CC(C)C)n1)Cc1ccccc1OCC(=O)O`, the “Percent Effect” value is listed as 3.118%.
The figure for `COc1ccc(O[C@H]2COCCN(Cc3c[nH]c4ccccc34)C2)cc1` is 17.89%; for `CC(NCc1cccc(S(=O)(=O)N(C)C)c1)c1ccccn1` (configuration not stated) it is -1.385%; for `O=C(c1csnn1)N1CCc2ccccc21` it is 9.308%.
The figure for `O=C(c1cccnc1O)N(Cc1cccs1)CC1CCCO1` (configuration not stated) is -28.97%; for `CNC(=O)c1cc2c(s1)CCN(C(=O)CCC1CCCN(C)C1)C2` (configuration not stated) it is -26.69%; for `CN(C)Cc1nnc(C2CCN(c3ncccn3)CC2)n1C1CC1` it is -3.805%.
The figure for `Nc1nc(CCCNC(=O)c2ccccc2C2CCNC2)cs1` (configuration not stated) is 16.63%; for `CC(=O)c1cn(CCC(=O)N[C@H](C(=O)O)C(C)C)c2ccccc12` it is 14.47%; for `CC(=O)c1ccc(S(=O)(=O)NCC2CCN(c3cnccn3)CC2)cc1` it is 109.4%.
As for `CNC(=O)CS(=O)(=O)C1CCN(S(=O)(=O)c2cccnc2)CC1`, the “Percent Effect” value is on record as 10.97%.
The figure for `CC(C)(CNC(=O)C1CCCCN1S(C)(=O)=O)N1CCOCC1` (configuration not stated) is 1.375%; for `O=C(C1CCC2(CCN(CC3CC3)CC2)O1)N1CCCC1.O=C(O)C(F)(F)F` (configuration not stated) it is -8.008%; for `CS(=O)(=O)N1CCO[C@@H]2CN(C(=O)C3CCOC3)CC[C@@H]2C1` (some centres not stated) it is 99.33%.
The figure for `Cc1cnn(C(C)C2CC2)c1NC(=O)c1ccc(Cn2cnnn2)cc1` (configuration not stated) is 7.746%; for `CO[C@H]1CC[C@H]2[C@H]1OCCN2C(=O)CC1=CCCCC1` it is 98.05%; for `CN1CCN(CC2CC2)C(=O)C12CCN(C(=O)CC(F)(F)F)CC2.O=C(O)C(F)(F)F` it is 112.7%.
The figure for `Cc1cccc(C2(CNC(=O)CCNS(C)(=O)=O)CCCC2)c1` is 4.767%; for `Nc1ccnc(N2CCC(CCc3ccccc3)(C(=O)O)CC2)n1` it is -1.622%; for `CCc1n[nH]c(C(=O)N2CCCC3(CN(C)C(=O)O3)C2)c1C` (configuration not stated) it is -7.274%.
For `COCc1nc2c(o1)CN(C(=O)NCc1ccccc1)C2`, the “Percent Effect” value is listed as 27.3%.
The figure for `CCOCCOc1ccc(S(=O)(=O)N2CCc3c(nc[nH]c3=O)C2)cc1` is 99.77%.
The figure for `Fc1cccc(N2CCCC3(CN(Cc4ccco4)CCO3)C2)c1.O=C(O)C(F)(F)F.O=C(O)C(F)(F)F` (configuration not stated) is -7.933%; for `O=C(Cc1cccs1)NCC(=O)Nc1cn[nH]c1` it is -3.119%; for `Cc1ccc(-n2ncc(C(=O)N3CCCC3c3cnn(C)c3)c2C)cc1` (configuration not stated) it is 102.1%.
With `Cc1cnc(N2C[C@@H]3CCN(CC(=O)N(C)C)C(=O)[C@H]3C2)nc1.O=C(O)C(F)(F)F`, the “Percent Effect” value worked out at -29.89%.
The figure for `CC(C)Nc1cc(N2CCN(Cc3ccccc3)C(CCO)C2)ncn1` (configuration not stated) is 10.47%; for `CC(C)C(=O)NCCNC(=O)C(C)OCC(F)(F)F` (configuration not stated) it is 2.033%; for `Cc1nn(CC(=O)Nc2ccc(F)cc2)c(N)c1C#N` it is -10.06%.
In the case of `Cc1ccc(OCCC(=O)NC2CC(=O)N(C)C2)cc1C` (configuration not stated), the “Percent Effect” value worked out at -10.49%.
The figure for `CN(Cc1ccccn1)C(=O)c1nn(C)c2c1CCN(CC1CC1)C2.O=C(O)C(F)(F)F.O=C(O)C(F)(F)F.O=C(O)C(F)(F)F` is -10.9%; for `CCCOc1ccc(CNC(=O)N2CCC(C(N)=O)C2)cc1` (configuration not stated) it is 0.5279%.
Consider `CC(C)Oc1ncnc2c1CCN(Cc1cccs1)CC2`, for which the “Percent Effect” value is 10.07%.
The figure for `Cc1[nH]ncc1CCCNC(=O)N1CCOC(C)C1` (configuration not stated) is -4.876%.
Regarding `O=C(O)C(F)(F)F.O=S(=O)(c1cccs1)N1Cc2nc(CN3CCCCC3)oc2C1`, the “Percent Effect” value is 109.1%.
For `Cc1ccccc1CCCN(C)S(C)(=O)=O`, the “Percent Effect” value was found to be 5.397%.
On to `CCOc1ccc(NC(=O)c2cc(C)c(C)o2)cc1CO`, for which the “Percent Effect” value turned out to be -26.64%.
The figure for `c1ccc(-c2nc(CN3CCn4c(nnc4C4CC4)C3)cs2)cc1` is 1.064%.
The figure for `Cc1cnc(N2CCc3ncnc(N4CCN(C)CC4)c3CC2)nc1.O=C(O)C(F)(F)F` is -5.23%; for `CC(=O)N1CCO[C@@H]2CN(S(=O)(=O)c3ccccc3F)C[C@@H]2C1` it is -1.494%.
The figure for `Cc1ccc(CN(C)C(=O)CN2CCOC(Cn3cccn3)C2)o1` (configuration not stated) is 114.2%; for `Cc1ccsc1[C@@H]1CCN(C(=O)Cn2cc3ccccc3n2)C[C@H]1O` it is -6.576%.
Turning to `Cc1ccc(-n2ncc(C(=O)NC3CC(C)(C)NC(C)(C)C3)c2N)cc1`, the “Percent Effect” value came out at 174.2%.
The figure for `COC(=O)[C@@H]1Cc2ncn(C)c2CN1S(=O)(=O)Cc1ccccc1` is -8.847%; for `COc1cc(OC)c2c(=O)oc(CC(O)CC(C)=O)cc2c1` (configuration not stated) it is 8.997%; for `O=S(=O)(c1c(Cl)nc2sccn12)N1CCC2(CCNCC2)C1` it is -2.285%.
Turning to `CCC(CC)n1nc(C)cc1NC(=O)C1CCOC1` (configuration not stated), the “Percent Effect” value was determined as 10.26%.
The figure for `COc1ccccc1CC(=O)NS(C)(=O)=O` is -0.264%.
Consider `CN(C)Cc1nnc2n1CCN(Cc1cccnc1)C2`, for which the “Percent Effect” value is recorded as -0.7549%.
In the case of `CCn1cnnc1C1CCN(C(=O)CC(C)n2cccc2)CC1` (configuration not stated), the “Percent Effect” value is listed as -3.98%.
The figure for `Cc1cc(C2CCCN2C(=O)NCc2cccnc2OC(C)C)on1` (configuration not stated) is 10.48%.
The figure for `COc1cc(CCC(=O)NC2CC2)ccc1OCC(F)(F)F` is -6.568%.
The figure for `CCc1noc(CN(Cc2ccc3c(c2)OCO3)C2CCCC2)n1` is 130.5%; for `Oc1cc(CN2CCC(O)(Cn3ccnc3)CC2)nc2ccc(F)cc12` it is -18%.
Regarding `COC(=O)[C@@H](NC(=O)Nc1ccc(C(C)=O)cc1)C(C)C`, the “Percent Effect” value amounted to 115.5%.
The figure for `Oc1nc(N2CCOCC2)nc2c1CCN(Cc1ccccc1)CC2` is 129.9%; for `COc1nn(C)c2c1CCCN(C(=O)c1cscn1)C2` it is 93.39%.
The figure for `CN(C)CCOCc1nnc2n1CCN(c1cnccn1)CC2` is 1.736%.
For the compound `Cc1cc(CN(C)C(=O)C2CCS(=O)(=O)C2)no1` (configuration not stated), the “Percent Effect” value is 3.983%.
Consider `COCCN1C[C@@H]2CN(Cc3ccoc3)CCC[C@]2(C(=O)O)C1.O=C(O)C(F)(F)F.O=C(O)C(F)(F)F`, for which the “Percent Effect” value is reported as -3.751%.
In the case of `CN(C)c1ncc(CN2CCC(c3nnsc3S(C)(=O)=O)CC2)cn1`, the “Percent Effect” value came to -8.857%.
The figure for `COc1ccccc1NC(=O)NCCCC(=O)Nc1cn[nH]c1` is 3.089%.
The figure for `O=C(NCCCN1CCOCC1)c1ccn(-c2ccc3ccccn23)n1.O=C(O)C(F)(F)F` is -6.828%; for `Cc1ccc2c(c1)N(C(=O)c1nccnc1N)CC(C)O2` (configuration not stated) it is -0.6709%; for `COCCN1CCN(CC(=O)N(C)Cc2ccsc2)CC1C` (configuration not stated) it is 9.964%.
The figure for `Cc1nc(S(=O)(=O)CCn2cccn2)n(CC2CCCO2)c1C` (configuration not stated) is -14.31%; for `COc1cccc(O)c1CN1CCCC(Nc2cccc(F)c2)C1` (configuration not stated) it is -13.27%; for `CN1CCCN(c2nccc(-c3c[nH]nc3C3CCCCC3)n2)CC1` it is 25.46%.
Take `COc1ccc(CNC(=O)CNc2cc3c(cc2Cl)OCCCO3)cc1`: the “Percent Effect” value is 0.3306%.
`Cc1ccc(CN(C)C(=O)C(C)n2cncn2)o1` (configuration not stated): the “Percent Effect” value is -9.156%.
As to `Cc1nc(CN2CCN(C(C)C(=O)NC3CCCC3)CC2)cs1` (configuration not stated), the “Percent Effect” value was found to be -11.13%.
Turning to `O=C1CC2(CCN(Cc3ccc(-c4ccn[nH]4)s3)CC2)CN1`, the “Percent Effect” value is on record as -9.036%.
The figure for `COc1ncnc2c1CCN(C(=O)NCc1cccnc1)CC2.O=C(O)C(F)(F)F` is 5.156%; for `O=C(O)C(F)(F)F.O=C(O)C(F)(F)F.O=C1COC2(CCN(Cc3ccncc3)CC2)CN1c1ccccc1` it is 106.6%.
The figure for `CSc1ncc(C(=O)N2C[C@H]3CC[C@@H]2CN(Cc2ccccc2)C3)cn1` is -11.56%; for `COc1cc(CC2CC(c3ccc4c(c3)OCO4)=NO2)cc2c1OCO2` (configuration not stated) it is 92.75%; for `CC(C(=O)NC1CC1)S(=O)(=O)Cc1noc(C(C)(C)C)n1` (configuration not stated) it is 12.74%.
The figure for `COc1ccccc1OCCNC(=O)N1CCC(n2cncn2)CC1` is 92.74%; for `Cc1nccc(NCc2cc3n(n2)CCCN(S(C)(=O)=O)C3)n1` it is -4.835%; for `COc1c(Cl)cc(C(=O)NCCNc2ncccn2)cc1Cl` it is 11.68%.
Turning to `Cc1cnc(N2CCCn3c(nnc3CN(C)C(C)C)C2)nc1.O=C(O)C(F)(F)F`, the “Percent Effect” value is recorded as 99.73%.
The figure for `CN(C)C(=O)N1C[C@@H]2CC[C@H](C1)N(C(=O)CCCn1cncn1)C2` is -23.9%; for `CC(C)NC(=O)C1CN(C(=O)N(C)C)CC12CCOCC2` (configuration not stated) it is 94.32%; for `CS(=O)(=O)N1C[C@@H]2CC[C@H](C1)N(C(=O)CCn1cnc3ccccc31)C2` it is 6.293%.
Regarding `CC(C)N1CCc2c(CNC(=O)c3nccn3C)cncc2C1.Cl.Cl.Cl`, the “Percent Effect” value is listed as 1.546%.
The figure for `COC[C@@]12CCO[C@@H]1CCN(C(=O)C1CCSCC1)C2` is -9.781%; for `COc1cc(O)cc2c1C(=O)CC(c1ccc(O)cc1)O2` (configuration not stated) it is -2.59%.
The figure for `CN(C)CCN(C)c1cc(N2CCN(c3ccccn3)CC2)ncn1` is 127.7%; for `CC(=O)N1CCC(=O)N(C2CCCC2)Cc2ccccc21` it is 106.7%; for `c1cc(CNCc2ccnc(N3CCOCC3)c2)c2c(c1)OCCCO2` it is 13.14%.
For `CCOCc1cnc2n1CCN(Cc1cccs1)C2C.O=C(O)C(F)(F)F` (configuration not stated), the “Percent Effect” value is 10.91%.
The figure for `CC(C)N1CCC(CC(=O)NCc2cc(O)ncn2)CC1` is -21.37%; for `CCOC(=O)C1CC2(CCOCC2)N2CCC(=O)N12` (configuration not stated) it is 102.8%.
